Experimental data taken from PubChem BioAssay (EPA / NIEHS).
The source made the active and inactive calls. The calls were made as follows: active = hit-call score of the fitted dose curve at least 0.9, where 1 is the maximum; inactive = score below 0.9.

read-out: Monokine induced gamma interferon (MIG), CXCL9 (gene 4283); assay: BSK_BE3C_MIG: BioMAP Diversity Plus: BE3C Assay for Monokine induced gamma interferon (MIG) Biomarker Activity (AID 2283035); conditions: primary human bronchial epithelial cells; actives raise or lower the signal
Description: BSK_BE3C is a cell-based, multiplexed-readout assay that uses bronchial epithelial cell, a human lung primary cell, with measurements taken at 24 hours after chemical dosing in a 96-well plate.BSK_BE3C_MIG is an assay component measured in the BSK_BE3C assay. It measures MIG antibody related to regulation of gene expression using ELISA technology.Data from the assay component BSK_BE3C_MIG was analyzed into 1 assay endpoint. This assay endpoint, BSK_BE3C_MIG, was analyzed with bidirectional fitting relative to DMSO as the negative control and baseline of activity. Using a type of binding reporter, gain or loss-of-signal activity can be used to understand changes in the signaling as they relate to the gene CXCL9. Furthermore, this assay endpoint can be referred to as a primary readout, because this assay has produced multiple assay endpoints where this one serves a signaling function. To generalize the intended target to other relatable targets, this assay endpoint is annotated to the cytokine intended target family, where the subfamily is chemotactic factor.
The levels of cell surface (or secreted, indicated by the prefix "s") biomarker endpoints were measured by ELISA. Overt cytotoxicity to cells in confluent adherent cultures (all systems other than the BT system) was assessed by measuring total protein levels using sulforhodamine B (SRB) staining in parallel cultures at the time of biomarker measurements, indicated as SRB endpoints. For proliferation assays for adherent cell types, individual cell types are cultured at sub-confluence and relative cell numbers quantified by SRB staining at time points optimized for each system (48 h: 3C and CASM3C systems; 72 h: BT and HDF3CGF systems; 96 h: SAg system). SRB was performed by staining cells with 0.1% SRB after fixation with 10% TCA and reading wells at 560 nm.Viability and proliferation of PBMC (T cells) was quantified by Alamar Blue reduction for the SAg and BT systems. For PBMC viability (referred to as PBMC Cytotoxicity within the assay endpoint names), cells were plated (75,000/well in a 96-well plate) and then chemical samples added for 1 h before addition of activators, SEB and TSST-1 (20 ng/mL final concentration each). Cells were incubated for 90 h. Then, Alamar Blue (20 uL/well) (Invitrogen, Cat DAL1100) was added for 6 h, and the plates were read with a fluorescence microplate reader at 546/580 nm (excitation/emission). For PBMC proliferation, cells were plated and activated as above but incubated for only 16 h prior to addition of Alamar Blue. Plates were read after 6 h.

Q: For `O=C(OCCCCCOC(=O)c1ccccc1)c1ccccc1`, which outcome is on record?
A: inactive

Q: How did the outcome turn out when `C=CCOC(=O)c1ccccc1C(=O)OCC=C` was run?
A: inactive

Q: With `Oc1ccc2c(c1)OC[C@@H](N1CCC(O)(c3ccc(F)cc3)CC1)[C@H]2O` as the molecule, how does the outcome read?
A: inactive

Q: `Nc1ccc2c(c1)C(=O)c1ccccc1C2=O` was tested. Which outcome did it give?
A: inactive

Q: `Cc1ccccc1Cl` was tested. Which outcome did it give?
A: inactive

Q: Which outcome does the source give for `O=c1[nH]cc(F)c(=O)[nH]1` here?
A: inactive

Q: `Cc1ccc(C)c(O)c1C` was tested. Which outcome did it give?
A: inactive

Q: `NCC1(Cc2noc(=O)[nH]2)CCCCC1` was tested. Which outcome did it give?
A: inactive

Q: For `OC[C@@H](O)[C@@H](O)[C@H](O)[C@H](O)CO`, which outcome is on record?
A: inactive

Q: Which outcome does the source give for `CCCCCCCCCCCCCCCC` here?
A: inactive

Q: With `O=c1c(O)c(-c2ccc(O)c(O)c2)oc2cc(O)cc(O)c12` as the molecule, how does the outcome read?
A: inactive

Q: `CCCCN(CCCC)CCCC` was tested. Which outcome did it give?
A: inactive

Q: `CCCCCCOCCO` was tested. Which outcome did it give?
A: inactive

Q: How did the outcome turn out when `Cc1cccc(Nc2cc(Cl)nc(SCC(=O)O)n2)c1C` was run?
A: inactive

Q: `CCc1c(C(=O)NN2CCCCC2)nn(-c2ccc(Cl)cc2Cl)c1-c1ccc(Br)cc1` was tested. Which outcome did it give?
A: inactive

Q: For `COCCOCCOC`, which outcome is on record?
A: inactive

Q: With `CCOC(=O)C(C)(C)Oc1ccc(Cl)cc1` as the molecule, how does the outcome read?
A: inactive

Q: `C[Si]1(C)O[Si](C)(C)O[Si](C)(C)O[Si](C)(C)O1` was tested. Which outcome did it give?
A: inactive

Q: How did the outcome turn out when `O=C(O)Cc1ccccc1Nc1c(Cl)cccc1Cl` was run?
A: inactive

Q: How did the outcome turn out when `CNC(=O)[C@H]1O[C@@H](n2cnc3c(NCc4cc(Cl)ccc4OCc4cc(C)no4)ncnc32)[C@H](O)[C@@H]1N` was run?
A: inactive

Q: `COc1cc(-c2nc(NC(=O)c3cc4cc(C)cc(C)c4n3CC(=O)O)sc2CCC2CCCCC2)c(OC)cc1Cl` was tested. Which AC50 did it give?
A: 1560 nM (active)

Q: `Cc1ccc(C(C)C)c(O)c1` was tested. Which outcome did it give?
A: inactive

Q: `Nc1nc(N)c2nc(CNc3ccc(C(=O)N[C@@H](CCC(=O)O)C(=O)O)cc3)cnc2n1` was tested. Which outcome did it give?
A: inactive

Q: With `CCOC(=O)CCC(=O)OCC` as the molecule, how does the outcome read?
A: inactive

Q: Which outcome does the source give for `C=CCc1ccc(O)c(OC)c1` here?
A: inactive

Q: Which outcome does the source give for `NC(=O)Cn1c(=O)cc(CCN2CCN(c3nccc4sccc34)CC2)c2ccc(F)cc21` here?
A: inactive

Q: How did the outcome turn out when `CCCCCCCCCCCCCCCCCC(=O)O` was run?
A: inactive

Q: With `O=C(O)CCCCC(=O)O` as the molecule, how does the outcome read?
A: inactive

Q: How did the outcome turn out when `CCCCCCCCCCCCCO` was run?
A: inactive

Q: `COCCOC[C@H](CC1(C(=O)NC2CCC(C(=O)O)CC2)CCCC1)C(=O)Oc1ccc2c(c1)CCC2` (stereo not given in full) was tested. Which outcome did it give?
A: inactive

Q: `Nc1ccccc1N` was tested. Which outcome did it give?
A: inactive

Q: For `CCCCOC(=O)CCCCCCCCC(=O)OCCCC`, which outcome is on record?
A: inactive

Q: With `O=C(N[C@@H](Cc1ccccc1)[C@@H](O)C(=O)N1C[C@@H](O)[C@@H](O)C1)c1cc2cc(Cl)ccc2[nH]1` as the molecule, how does the outcome read?
A: inactive

Q: Which outcome does the source give for `CC(=O)Oc1ccccc1C(=O)O` here?
A: inactive

Q: For `Cc1ccc(Cl)cc1`, which outcome is on record?
A: inactive

Q: For `Cc1cc(NC(=O)C(=O)O)cc(C)c1Oc1ccc(O)c2c1CCC2`, which outcome is on record?
A: inactive

Q: `CC1(C)CC(N=C=O)CC(C)(CN=C=O)C1` (stereo not given) was tested. Which outcome did it give?
A: inactive

Q: For `CCCCCCCCCCC`, which outcome is on record?
A: inactive

Q: With `COC(=O)c1ccc(O)cc1` as the molecule, how does the outcome read?
A: inactive

Q: With `CNCc1cc(F)ccc1Oc1ccc(Cl)c(Cl)c1` as the molecule, how does the outcome read?
A: inactive
